What all share (conditions): mRNA level, 48 h; actives raise or lower the signal
Read-out in test [1]: Early growth response protein 1 (EGR1) transcription factor, EGR1 (gene 1958)
The experiment in a line: LTEA_HepaRG_EGR1: Life Technologies and Expression Analysis (LTEA) Assay for Early growth response protein 1 (EGR1) transcription factor using HepaRG (AID 2283490). The method in brief:
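Read-out is EGR1 mRNA level by qRT-PCR, normalized to three housekeeping genes and analysed for gain or loss of signal against 0.5% DMSO. Source cells: human HepaRG, treated 48 h at up to 100 uM in half-log dilutions.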

Read-out in test [2]: Ezrin (EZR), EZR (gene 7430)
The experiment in a line: LTEA_HepaRG_EZR: Life Technologies and Expression Analysis (LTEA) Assay for Ezrin (EZR) using HepaRG (AID 2283491). Put shortly: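 HepaRG, 48 h chemical exposure, 8-pt half-log series from 100 uM, 0.5% DMSO vehicle, duplicates. Read-out: EZR mRNA by TaqMan qRT-PCR (Fluidigm array), housekeeping-normalized; bidirectional curve fit vs DMSO baseline.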

Read-out in test [3]: Cytochrome P450 3A7 (Homo sapiens) (UniProt P24462)
The experiment in a line: LTEA_HepaRG_CYP3A7: Life Technologies and Expression Analysis (LTEA) Assay for CYP3A7 using HepaRG (AID 2283492). Put shortly:
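Differentiated HepaRG cells in serum-free induction medium exposed 48 h in duplicate to 8-point half-log series from 100 uM top in 0.5% DMSO. CYP3A7 mRNA by qRT-PCR, normalized to ACTB/GAPDH/POLR2A, bidirectional fit versus DMSO.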

Read-out in another test: CYP3A5 (gene 1577)
The experiment in a line: LTEA_HepaRG_CYP3A5: Life Technologies and Expression Analysis (LTEA) Assay for CYP3A5 using HepaRG (AID 2283493). The method in brief: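 HepaRG plated 48 h, switched to serum-free induction medium, chemicals added 48 h (max 100 uM, half-log, 0.5% DMSO). RNA isolated; CYP3A5 by TaqMan qRT-PCR. Gain/loss vs DMSO.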

Read-out in test [4]: Fatty Acid-Binding Protein 1 (FABP1), FABP1 (gene 2168)
The experiment in a line: LTEA_HepaRG_FABP1: Life Technologies and Expression Analysis (LTEA) Assay for Fatty Acid-Binding Protein 1 (FABP1) using HepaRG (AID 2283494). The method in brief:
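HepaRG, 48 h post-plating switched to serum-free induction medium, then dosed 48 h (duplicate, 8 pts, ≤100 uM, 0.5% DMSO). RNA → Fluidigm TaqMan qRT-PCR, FABP1 normed to ACTB/GAPDH/POLR2A. Bidirectional curve fit vs DMSO.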

Read-out in test [5]: Cytochrome P450 4A22 (Homo sapiens) (UniProt Q5TCH4)
The experiment in a line: LTEA_HepaRG_CYP4A22: Life Technologies and Expression Analysis (LTEA) Assay for Cytochrome P450 4A22 (CYP4A22) using HepaRG (AID 2283495). The method in brief:
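Differentiated HepaRG cells in serum-free induction medium exposed 48 h in duplicate to eight half-log concentrations up to 100 uM in 0.5% DMSO. CYP4A22 mRNA quantified by TaqMan qRT-PCR, normalized to ACTB, GAPDH and POLR2A; bidirectional fit versus DMSO.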

Read-out in test [6]: Cytochrome P450 7A1 (Homo sapiens) (UniProt P22680)
The experiment in a line: LTEA_HepaRG_CYP7A1: Life Technologies and Expression Analysis (LTEA) Assay for Cytochrome P450 7A1 (CYP7A1) using HepaRG (AID 2283496). Put shortly: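 HepaRG cells plated 48 h, then switched to serum-free induction medium and exposed in duplicate for 48 h to 8-point half-log series from 100 uM in 0.5% DMSO. CYP7A1 mRNA by qRT-PCR (TaqMan), normalized to ACTB/GAPDH/POLR2A; bidirectional fit versus DMSO.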

Read-out in test [7]: Glutathione S-Transferase (GSTA2), GSTA2 (gene 2939)
The experiment in a line: LTEA_HepaRG_GSTA2: Life Technologies and Expression Analysis (LTEA) Assay for Glutathione S-Transferase (GSTA2) using HepaRG (AID 2283497). Put shortly:
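HepaRG, 48 h dosing, 8-pt half-log CRC from 100 uM, 0.5% DMSO vehicle, n=2; RNA → Fluidigm TaqMan qRT-PCR; GSTA2 vs ACTB/GAPDH/POLR2A; gain/loss fit vs DMSO.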

Read-out in test [8]: Glutamate-cysteine ligase catalytic (GCLC), GCLC (gene 2729)
The experiment in a line: LTEA_HepaRG_GCLC: Life Technologies and Expression Analysis (LTEA) Assay for Glutamate-cysteine ligase catalytic (GCLC) using HepaRG (AID 2283498). The method in brief:
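Read-out is GCLC transcript level by Fluidigm-based TaqMan qRT-PCR, normalized to three housekeeping genes and fitted in both directions relative to 0.5% DMSO. Human HepaRG cells received chemicals for 48 h, up to 100 uM.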

Read-out in test [9]: growth arrest and DNA damage 45 (GADD45G), GADD45G (gene 10912)
The experiment in a line: LTEA_HepaRG_GADD45G: Life Technologies and Expression Analysis (LTEA) Assay for growth arrest and DNA damage 45 (GADD45G) using HepaRG (AID 2283499). Put shortly: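 Differentiated human HepaRG cells, 48 h post-plating, exposed 48 h in serum-free induction medium to 8 half-log concentrations (top 100 uM, 0.5% DMSO) in duplicate. GADD45G mRNA measured by Fluidigm TaqMan qRT-PCR, normalized to ACTB, GAPDH, POLR2A; bidirectional fit versus DMSO.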

Read-out in test [10]: Glutamate-cysteine ligase regulatory (GCLM), GCLM (gene 2730)
The experiment in a line: LTEA_HepaRG_GCLM: Life Technologies and Expression Analysis (LTEA) Assay for Glutamate-cysteine ligase regulatory (GCLM) using HepaRG (AID 2283500). The method in brief: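 Cells were plated, cultured 48 h, switched to serum-free induction medium, then dosed in duplicate for 48 h at eight half-log concentrations up to 100 uM. RNA was then profiled by qRT-PCR; gain or loss versus DMSO was fitted.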

Read-out in test [11]: Glutathione S-transferase M3 (GSTM3), GSTM3 (gene 2947)
The experiment in a line: LTEA_HepaRG_GSTM3: Life Technologies and Expression Analysis (LTEA) Assay for Glutathione S-transferase M3 (GSTM3) using HepaRG (AID 2283501). Put shortly:
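Differentiated human HepaRG cells were exposed in duplicate for 48 h in serum-free induction medium, 8 points from 100 uM top in half-log steps, 0.5% DMSO. GSTM3 mRNA was measured by TaqMan qRT-PCR, normalized to ACTB, GAPDH and POLR2A; bidirectional fit versus DMSO.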

Read-out in test [12]: Heat shock 70 kDa protein 1 (HSPA1A), gene 3303
The experiment in a line: LTEA_HepaRG_HSPA1A: Life Technologies and Expression Analysis (LTEA) Assay for Heat shock 70 kDa protein 1 (HSPA1A) using HepaRG (AID 2283502). Put shortly:
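Readout is HSPA1A transcript level by microfluidic qRT-PCR, normalized to three housekeeping genes and analysed for gain or loss of signal relative to 0.5% DMSO. Human HepaRG cultures received test chemicals for 48 h at up to 100 uM.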

Read-out in test [13]: Hypoxia-inducible factor 1-alpha (Homo sapiens) (UniProt Q16665)
The experiment in a line: LTEA_HepaRG_HIF1A: Life Technologies and Expression Analysis (LTEA) Assay for Hypoxia-inducible factor 1 (HIF1A) Trancription factor using HepaRG (AID 2283503). Put shortly: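 Differentiated HepaRG cells in serum-free induction medium exposed 48 h, in duplicate, to 8-point half-log series from 100 uM in 0.5% DMSO. HIF1A mRNA measured by TaqMan qRT-PCR, normalized to ACTB/GAPDH/POLR2A, fitted bidirectionally versus DMSO.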

Read-out in test [14]: 3-Hydroxy-3-Methylglutaryl-CoA Synthase 2 (HMGCS2), HMGCS2 (gene 3158)
The experiment in a line: LTEA_HepaRG_HMGCS2: Life Technologies and Expression Analysis (LTEA) Assay for 3-Hydroxy-3-Methylglutaryl-CoA Synthase 2 (HMGCS2) using HepaRG (AID 2283504). The method in brief: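 Human HepaRG cells in serum-free induction medium were exposed in duplicate for 48 h to 8-point half-log series from 100 uM top in 0.5% DMSO. HMGCS2 mRNA measured by TaqMan qRT-PCR, normalised to ACTB, GAPDH, POLR2A; bidirectional fit versus DMSO.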

Read-out in another test: HGF (gene 3082)
The experiment in a line: LTEA_HepaRG_HGF: Life Technologies and Expression Analysis (LTEA) Assay for Hepatocyte Growth Facto (HGF) using HepaRG (AID 2283505). The method in brief:
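Differentiated HepaRG cells in serum-free induction medium exposed 48 h in duplicate, 8 half-log concentrations from 100 uM in 0.5% DMSO. HGF mRNA by qRT-PCR, normalised to ACTB, GAPDH, POLR2A; bidirectional fitting.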

Read-out in test [15]: Insulin Like Growth Factor 1 (IGF1), IGF1 (gene 3479)
The experiment in a line: LTEA_HepaRG_IGF1: Life Technologies and Expression Analysis (LTEA) Assay for Insulin Like Growth Factor 1 (IGF1) using HepaRG (AID 2283506). Put shortly: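 HepaRG, plated 48 h, then switched to serum-free induction media; test chemical 8-pt half-log from 100 uM (0.5% DMSO), duplicate, 48 h. Lysis in RLT, TaqMan qRT-PCR, norm. ACTB/GAPDH/POLR2A. Bidirectional fit vs DMSO.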

Read-out in test [16]: Intercellular Adhesion Molecule 1 (ICAM1), ICAM1 (gene 3383)
The experiment in a line: LTEA_HepaRG_ICAM1: Life Technologies and Expression Analysis (LTEA) Assay for Intercellular Adhesion Molecule 1 (ICAM1) using HepaRG (AID 2283507). The method in brief:
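Differentiated human HepaRG cells in serum-free induction medium exposed 48 h in duplicate to 8 half-log concentrations (top 100 uM, 0.5% DMSO). ICAM1 mRNA quantified by TaqMan qRT-PCR, normalized to ACTB, GAPDH and POLR2A; bidirectional fitting versus DMSO.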

Read-out in test [17]: Insulin-like growth factor-binding protein 1 (IGFBP1), IGFBP1 (gene 3484)
The experiment in a line: LTEA_HepaRG_IGFBP1: Life Technologies and Expression Analysis (LTEA) Assay for Insulin-like growth factor-binding protein 1 (IGFBP1) using HepaRG (AID 2283508). The method in brief: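 HepaRG cells, plated 48 h then switched to serum-free induction medium, exposed in duplicate for 48 h to 8-point half-log series from 100 uM in 0.5% DMSO. mRNA measured by qRT-PCR, normalized to ACTB/GAPDH/POLR2A; bidirectional fit versus DMSO.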

Read-out in test [18]: Interleukin 6 (IL6), IL6 (gene 3569)
The experiment in a line: LTEA_HepaRG_IL6: Life Technologies and Expression Analysis (LTEA) Assay for Interleukin 6 (IL6) using HepaRG (AID 2283509). The method in brief:
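HepaRG, ~100,000 cells/well, 48 h pre-culture; serum-free induction medium; cmpd 8-pt half-log from 100 uM, 0.5% DMSO, duplicate, 48 h. Lysis in RLT, TaqMan qRT-PCR; gain or loss vs DMSO.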

Active and inactive are the calls of the source. How the source made its calls: active means hit-call score of the fitted dose curve at least 0.9, where 1 is the maximum; inactive means score below 0.9.

Sequence of Hypoxia-inducible factor 1-alpha (Homo sapiens) (Q16665 whole entry, looked up): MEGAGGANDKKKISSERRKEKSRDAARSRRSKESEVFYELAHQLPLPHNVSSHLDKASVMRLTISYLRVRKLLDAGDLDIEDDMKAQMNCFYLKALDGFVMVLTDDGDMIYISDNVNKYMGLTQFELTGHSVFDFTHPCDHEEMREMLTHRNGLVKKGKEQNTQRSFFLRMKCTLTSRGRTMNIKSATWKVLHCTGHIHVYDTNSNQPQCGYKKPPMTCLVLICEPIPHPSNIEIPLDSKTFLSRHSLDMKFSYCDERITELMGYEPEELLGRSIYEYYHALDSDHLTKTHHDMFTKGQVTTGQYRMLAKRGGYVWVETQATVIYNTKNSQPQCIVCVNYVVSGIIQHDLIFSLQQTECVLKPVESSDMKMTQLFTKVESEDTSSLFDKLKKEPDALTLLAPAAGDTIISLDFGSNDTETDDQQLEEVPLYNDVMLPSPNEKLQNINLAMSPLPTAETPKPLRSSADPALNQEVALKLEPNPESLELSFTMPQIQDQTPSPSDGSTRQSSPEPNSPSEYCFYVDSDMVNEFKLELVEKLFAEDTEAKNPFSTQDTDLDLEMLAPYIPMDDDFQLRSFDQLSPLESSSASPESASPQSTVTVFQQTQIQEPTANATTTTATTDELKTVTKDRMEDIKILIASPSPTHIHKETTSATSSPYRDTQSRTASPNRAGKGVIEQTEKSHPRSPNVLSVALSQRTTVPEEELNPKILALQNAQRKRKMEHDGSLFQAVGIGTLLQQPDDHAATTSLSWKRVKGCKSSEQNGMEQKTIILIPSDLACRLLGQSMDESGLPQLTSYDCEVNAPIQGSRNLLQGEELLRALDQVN
Sequence of Cytochrome P450 3A7 (Homo sapiens) (P24462 whole entry, looked up): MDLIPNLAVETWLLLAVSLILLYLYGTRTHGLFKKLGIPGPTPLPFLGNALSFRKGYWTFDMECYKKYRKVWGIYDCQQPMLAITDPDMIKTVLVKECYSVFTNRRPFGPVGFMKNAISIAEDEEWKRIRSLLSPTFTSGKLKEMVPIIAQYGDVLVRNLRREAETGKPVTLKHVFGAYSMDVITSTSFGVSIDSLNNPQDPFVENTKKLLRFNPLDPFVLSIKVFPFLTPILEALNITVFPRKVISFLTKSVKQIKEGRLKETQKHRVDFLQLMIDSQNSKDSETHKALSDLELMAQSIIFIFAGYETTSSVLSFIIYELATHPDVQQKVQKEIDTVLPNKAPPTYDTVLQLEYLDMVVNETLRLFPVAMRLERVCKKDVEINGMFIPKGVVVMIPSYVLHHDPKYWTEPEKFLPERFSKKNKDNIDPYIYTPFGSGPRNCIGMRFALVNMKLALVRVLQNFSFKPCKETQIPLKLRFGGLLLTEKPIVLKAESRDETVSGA

Usually AC50 stands for the concentration at which the activity in the assay is half-maximal. Take `Cn1c(-c2ccccc2)cc(-c2ccccc2)[n+]1C`: the compound was classed as inactive (in test [1]; in test [2]; in test [10]; in test [13]; with HGF (gene 3082); in test [16]). Moreover, the result in test [18] was inactive. Also, the concentration at half-maximal activity (AC50) was 44.1 µM (active) in test [3]; 79 µM (active) with CYP3A5 (gene 1577); 21.9 µM (active) in test [4]; 24 µM (active) in test [5]; 57.2 µM (active) in test [6]; 65.9 µM (active) in test [7]. For the same compound, the half-maximal activity concentration (AC50) in test [8] was 82.3 µM (active); in [9], 50 µM (active); in test [11] it was 85.7 µM (active); in test [12], 40.2 µM (active); in test [14], 35 µM (active); in [15] it was 13.4 µM (active). In test [17], the half-maximal activity concentration (AC50) was 50 µM (active).

Take `O=c1n(Cl)c(=O)n(Cl)c(=O)n1Cl`: the compound was classed as inactive (in test [1]; in test [2]; in [3]; in the test with CYP3A5 (gene 1577); in [4]; in [5]). Besides, the result in test [6], in [7], in [8], in test [9], in [10] and in test [11] was inactive. In addition, the compound was classed as inactive (in test [12]; in [13]; in test [14]; with HGF (gene 3082); in [15]; in test [16]). For the same compound, the call in test [17] and in test [18] was inactive.

As for `CC(C)C1(C)N=C(c2ncccc2C(=O)O)NC1=O` (centres undefined), the result (in test [1]; in test [2]; in test [3]; with CYP3A5 (gene 1577); in test [4]; in [5]) was inactive. The outcome in [6], in test [7], in test [8], in [9], in test [10] and in test [11] was inactive. Also, the result (in test [13]; in [14]; with HGF (gene 3082); in test [15]; in test [16]; in test [17]) was inactive. Moreover, in [18], the compound was classed as inactive.

Source of the values: PubChem BioAssay (EPA / NIEHS).
